# A selection: hits, their analogues and other compounds. The true share with any hit is near 2.8%.
# POLH inh: inhibitors of human DNA polymerase eta. recombinant Pol eta, fluorescent DNA replication assay. Potency, µM (highest dose often 114 µM), actives largely listed as inhibitors. 390,000 compounds, 1.2% hits. AID 588591
#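 Pol eta (10 nM) was preincubated with compounds for 15 min at room temperature, after which fluorescent replication substrate (50 nM final) was added to start the reaction. Fluorescence was read kinetically at 0 and 10 min.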
# Pol beta inh: blocks human DNA polymerase beta activity; Pol beta primer extension/strand displacement, fluorescence kinetic; Potency, µM (titrated, usually from 114 µM), usual class: inhibitors; 340,000 compounds, 1.3% hits; AID 485314
#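 10 nM enzyme + cpd, 15 min RT; start with substrate 50 nM final; read 0 min and after 10 min RT. Corrected, normalized data; 4-parameter Hill curve fit.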
# Pol iota inh: blocks human DNA polymerase iota activity; 390,000 compounds, 1% hits; Potency, µM (series often up to 115 µM), usual class: inhibitors; AID 588590; Pol iota fluorescent replication assay, 10 min; Q9UNA4
#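 Pol iota at 10 nM preincubated 15 min with compounds at room temperature; reaction started with fluorescent substrate, 50 nM final. Fluorescence read kinetically at 0 and 10 min; buffer-only wells as negative control.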
# WRN helicase inh: WRN helicase (human) inhibition; WRN helicase unwinding, fluorescent forked duplex, kinetic; Potency, µM (top dose mostly 114 µM), hits mostly inhibitors; 360,000 compounds, 0.46% hits; AID 651768; note: nearly all actives have a fitted effect of over 55% in size
#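 WRN at 20 nM final preincubated with compound 15 min at room temperature; reaction started with 100 nM fluorophore/quencher forked duplex oligonucleotide and 2 mM ATP final. Unwinding followed kinetically by red fluorescence (ex 525, em 598 nm).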
# PI5P4Ka inh: inhibitors of human PI5P4K alpha | AID 652105 | PI5P4Kalpha enzyme, ADP-Glo luminescence, 60 min; hits give low values | P48426 | 330,000 compounds, 1.2% hits | max response, %; active = max response of -50% or lower; inconclusive = between -30% and -50%; inactive = -30% or higher; note: value at the top dose of about 77 µM
#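 Single end-point luminescence (ADP-Glo) quantified ADP from PI5P4Kalpha turnover; ATP 5 microM final, 1 h at RT, 0.1% CHAPS and 0.28 mM EGTA in HEPES pH 7.4.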
# POLK inh: inhibitors of human DNA polymerase kappa | purified Pol kappa, fluorescent DNA synthesis assay, 10 min | Potency, µM (series often up to 107 µM), usual class: inhibitors | Q9UBT6 | 400,000 compounds, 0.53% hits
#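 Fluorescent qHTS in 1536-well format: enzyme (10 nM) and compound sat 15 min at room temperature before 50 nM substrate (final) was added. Signal taken at 0 and 10 min; no-enzyme buffer wells were negative controls.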
# A number is an active result; - = inactive; ? = inconclusive; . = not tested or not shown; ! = not active in a repeat; [ ] = remark or other dose. Unless noted, calls come from the whole dose curve; as a rule, active = well fitted curve in the direction sought with a large enough effect; inconclusive = small, poorly fitted or top-dose-only effect, or another doubt; inactive = no such curve, though single readings can be large; an effect the other way counts as inactive or inconclusive.
SMILES,POLH inh,Pol beta inh,Pol iota inh,WRN helicase inh,PI5P4Ka inh,POLK inh
Cc1ccccc1C(=O)N1CCc2cc(-c3nc(NC(=O)Cc4ccc5c(c4)OCO5)sc3C)ccc21,-,0.251µM,-,-,-,-
COc1ccccc1-c1ccc(SCC(=O)NCCc2ccccc2)nn1,-,-,-,-,-,-
O=C(NC(=S)Nn1cnnc1)c1ccccc1Cl,-,-,-,-,-,-
CCC/C=C1/CCCOC(C(=O)NCc2ccccn2)(C(F)(F)F)C1 (stereo unspecified),-,.,89µM!,-,-,-
CCOC(=O)c1cc2c(OC)ccc(OC)c2n1CC(=O)c1ccccc1,-,-,-,-,-,-
CC(C)n1c(=O)c2c(O)cc(=O)oc2c2ccccc21,-,18µM,?,-[11.6 µM],.,?
CCOc1ccc(CNS(=O)(=O)c2ccc3c(c2)CCCN3C(C)=O)cc1OC,-,-,-,.,.,-
COc1ccc(/C=N/NC(=O)c2nc(Cl)c(Cl)c(N)c2Cl)cc1COc1ccc(F)cc1F,?,?,-,-,-,-
Cc1[nH]n(-c2ccccc2)c(=O)c1C(c1cccc([N+](=O)[O-])c1)c1c(C)[nH]n(-c2ccccc2)c1=O,-,-,?,?,-,-
Cc1ccc(C)c(N2CCN(C(=O)c3ccc(-c4nc(COc5ccccc5)c(C)o4)cc3)CC2)c1,-,-,-,.,.,-
COc1cc(-c2noc(-c3ccc(NCc4ccccc4)c([N+](=O)[O-])c3)n2)cc(OC)c1OC,-,45µM,-,.,.,-
COc1ccc(CCNC(=O)Cn2c(=O)c3cccn3c3ccc(F)cc32)c(OC)c1,-,-,-,.,.,-
O=C(Cn1cnc2sc(-c3ccccc3)cc2c1=O)NCc1ccccc1,-,?,?,-,.,-
CCc1noc(-c2ccc(N(C)Cc3ccc(OC)cc3)c([N+](=O)[O-])c2)n1,-,-,-,.,.,-
Cc1ccccc1-c1cc(C(=O)N2CCCC2)c2ccccc2n1,?,?,25µM,-,-58,?
N#Cc1cc2c([nH]c1=S)CCCC2,-,-,?,-,-73,-
Cc1cc2c(NC(=O)CC(C)(C)CC(=O)O)cccc2nn1,28µM,-,20µM,-[11.6 µM],-,?
O=C(Nc1cccc([N+](=O)[O-])c1)c1ccc2c(c1)C(=O)N(c1ccccn1)C2=O,-,44.7µM,-,-,-,-
FC(F)(F)c1nnc2ccc(NCc3ccccc3)nn12,-,-,-,-,-,-
CCn1cnc2sc(-c3ccccc3)cc2c1=O,-,-,-,-,-,-
C=CCNC(=O)CN1CCC(O)(c2ccc(F)cc2)CC1,-,-,100µM,-,.,-
O=C(c1ccco1)N1N=C(c2ccccc2O)CC1c1cccs1 (stereo unspecified),-,.,.,-,-,.
O=C(O)C1CC=CCC1C(=O)Nc1ccccc1 (stereo unspecified),?,32µM,-,-,.,-
N#C/C(=C\c1ccc(O)c(O)c1)C(=O)NCCc1ccccc1,8.9µM,-,?,-,-,?
CCn1c(SCC(=O)NCc2ccco2)nnc1-c1cccs1,-,32µM,-,-,.,-
SMILES,POLH inh,Pol beta inh,Pol iota inh,WRN helicase inh,PI5P4Ka inh,POLK inh
COc1ccc(/C(C)=N/NC(=O)CNC(=O)/C=C\c2ccco2)cc1,-,25.1µM,50.1µM,-[11.6 µM],-,-
CCOC(=O)CSc1nc2sc3c(c2c(=O)[nH]1)CCCC3,-,-,-,-,.,-
CC(C)C(=O)NC(=S)Nc1sc2c(c1C(N)=O)CCCC2,?,-,-,?,-54,-
CCc1nc2ccc(C(=O)O)cc2nc1CC,14µM,-,-,-,-,-
CN1/C(=C/c2cccc[n+]2C)Sc2ccccc21,-,32µM,?,-[11.6 µM],-,-
COc1ccc(-c2cc(NC=O)c3ncc(-c4cc(OC)c(OC)c(OC)c4)n3c2)cc1,.,.,.,79µM,?,.
O=C(Nc1ccc(N2CCOCC2)cc1)Nc1ccc2nc(-c3ccco3)c(-c3ccco3)nc2c1,-,5.01µM,-,-,.,-
O=C(Nc1nnc(C2CC2)s1)C1Cc2ccccc2CN1C(=O)c1ccco1 (stereo unspecified),?,7.9µM,28µM,-,?,-
CCOc1ccc(NC(=O)CSc2oc(-c3ccc(C)cc3)nc2S(=O)(=O)c2ccc(C)cc2)cc1,79µM,3.2µM,-,.,.,-
Cc1cc(-c2[nH]nc3c2C(c2cccc(O)c2)C(C#N)=C(N)O3)c(C)s1 (stereo unspecified),-,-,-,-,.,-
